High-throughput results deposited in PubChem by National Center for Advancing Translational Sciences (NCATS).
The full list was thinned out, with hits kept by preference.
Pin1 inhibitor: blocks the human prolyl isomerase Pin1; Q13526; Pin1 FP peptide displacement, HiFluor488, 10 min; Potency, µM (series often up to 115 µM), most hits filed as inhibitors; actives 0.009% (n = 390,000); active = well fitted inhibition curve with a large enough effect in the polarisation, with a control signal flat, not every such curve was filed as active; inconclusive = small, poorly fitted or top-dose-only effect, or effect the other way, or a change in a side signal; inactive = no such curve, though single readings can be large or run the other way; the % refers to the polarisation
Target sequence (Q13526 whole entry, looked up): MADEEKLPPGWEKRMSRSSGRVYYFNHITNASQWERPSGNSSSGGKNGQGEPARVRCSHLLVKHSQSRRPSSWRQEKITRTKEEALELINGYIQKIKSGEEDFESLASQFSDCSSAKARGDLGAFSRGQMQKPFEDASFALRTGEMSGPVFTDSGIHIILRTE
PI5P4Ka inh: PI5P4K alpha (human) kinase inhibition; AID 652105; PI5P4Kalpha enzyme, ADP-Glo luminescence, 60 min; active compounds read low; actives 1.2% (n = 330,000); max response, %; active = max response of -50% or lower; inconclusive = between -30% and -50%; inactive = -30% or higher; note: value at the top dose of about 77 µM
Target sequence (P48426 whole entry, looked up): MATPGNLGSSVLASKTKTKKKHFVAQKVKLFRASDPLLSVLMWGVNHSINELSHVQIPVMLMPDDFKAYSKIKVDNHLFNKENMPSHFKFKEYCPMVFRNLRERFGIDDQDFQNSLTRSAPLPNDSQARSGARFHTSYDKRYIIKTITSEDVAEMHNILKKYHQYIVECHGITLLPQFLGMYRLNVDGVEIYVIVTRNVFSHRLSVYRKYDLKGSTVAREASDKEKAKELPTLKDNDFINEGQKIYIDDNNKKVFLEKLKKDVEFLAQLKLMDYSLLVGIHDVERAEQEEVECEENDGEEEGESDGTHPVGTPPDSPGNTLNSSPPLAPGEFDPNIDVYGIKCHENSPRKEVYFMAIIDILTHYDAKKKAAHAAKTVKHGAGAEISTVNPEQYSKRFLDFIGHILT
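qHTS, 1536-well: enzyme/substrate mix, compound by pin tool, 5 microM ATP final; RT 60 min; ADP-Glo reagents 1 (45 min) then 2 (30 min); luminescence.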
PGK inhibitor: blocks T. brucei phosphoglycerate kinase | P07378 | PGK/GAPDH coupled, Kinase-Glo luminescence, 60 min | Potency, µM (highest dose often 57.5 µM), hits mostly inhibitors | actives 0.043% (n = 380,000) | AID 602233; note: nearly all actives have a fitted effect of over 60% in size
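Recombinant glycosomal PGK reaction used 1,3-bisphosphoglycerate generated in-well by GAPDH (100nM final) in 100mM TEA pH 7.6, 5mM MgCl2, 0.01% Tween-20. After 60 minutes at room temperature, ATP was read by Kinase-Glo Plus luminescence end-point.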
PI4K2A block: blocks human PI4K2A kinase activity; purified PI4K2A, ADP-Glo luminescence, 1 h; active compounds read low; activity change, negative = inhibition, % at 76.9 µM; actives 0.13% (n = 420,000); Q9BTU6; in the data active = activity change below about -50%; inconclusive = mostly about -30% to -49%
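ADP-Glo luminescence measured ADP generated by PI4K2A enzyme (4 ug/mL before mixing) with 1.2 mM PI substrate (pre-mix) and 300 microM ATP (pre-mix). Tris pH7.5 buffer with MgCl2, Triton X-100; 1 h reaction at ambient temperature.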
Tb PFK inh-1: blocks T. brucei phosphofructokinase; O15648; actives 0.17% (n = 330,000); T. brucei PFK, ADP-Glo luminescence; Potency, µM (titrated, usually from 57.5 µM), actives largely listed as inhibitors; note: nearly all actives have a fitted effect of over 60% in size
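Compounds were pin-transferred as a titration series up to 57 uM into substrate buffer (0.5 mM F6P, 0.1 mM ATP, pH 8.0), then 1.25 nM PFK was added and reactions ran 45 min before ADP-Glo detection.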
Tb PFK KinaseGlo: inhibits T. brucei PFK measured by ATP depletion | shares compounds with Tb PFK inh-1 | Tb PFK enzyme, ATP depletion, Kinase-Glo Plus luminescence | Potency, µM (highest dose often 57.5 µM) | actives 47% (n = 1,100) | AID 504636; calls by dose curve; note: nearly all actives have a fitted effect of over 60% in size
Tb PFK inh-2: validation of T. brucei phosphofructokinase inhibitors. shares compounds with Tb PFK inh-1. purified T. brucei PFK, ADP-Glo luminescence, 45 min. Potency, µM (highest dose often 57.5 µM), usual class: inhibitors. actives 41% (n = 1,100); note: nearly all actives have a fitted effect of over 60% in size
Large screens that a line does not name were inactive (follow-up assays come after a bar, where shown). Unless noted, calls come from the whole dose curve; as a rule, active = well fitted curve in the direction sought with a large enough effect; inconclusive = small, poorly fitted or top-dose-only effect, or another doubt; inactive = no such curve, though single readings can be large; an effect the other way counts as inactive or inconclusive.

N#Cc1cccc(NC(=O)c2sc3nc4c(cc3c2N)N2CCC4CC2)c1	none (no result: PI5P4Ka inh, Tb PFK inh-1)
CCN(CC)CCOC(=O)C(C)(c1ccccc1)c1ccccc1	none (no result: Pin1 inhibitor, PI5P4Ka inh, PGK inhibitor, Tb PFK inh-1)
O=C(N/N=C/c1ccco1)C1COc2ccccc2O1 (stereo not drawn)	Tb PFK inh-1 inconclusive | Tb PFK KinaseGlo inconclusive | Tb PFK inh-2 inconclusive
CCCCc1nn2c(=O)cc(COC(=O)Cc3ccccc3)nc2s1	none (no result: PI5P4Ka inh, Tb PFK inh-1)
CC(C)CNC(=O)c1cccc(NC(=O)c2ccc(Cl)c([N+](=O)[O-])c2)c1	Tb PFK inh-1 23.9µM | Tb PFK KinaseGlo 10.7µM | Tb PFK inh-2 21.3µM
CC1=NN(CCC#N)C(=O)/C1=C/c1ccc(N(C)C)cc1	Tb PFK inh-1 21.3µM | Tb PFK KinaseGlo 10.7µM | Tb PFK inh-2 26.9µM
O=C(O)C1C2C=CC(C2)C1C(=O)Nc1ccc(Cl)c(Cl)c1 (stereo not drawn)	Tb PFK inh-1 21.3µM | Tb PFK KinaseGlo inactive | Tb PFK inh-2 inactive
C[C@]12C=CC(=O)C=C1CC[C@@H]1[C@@H]2CC[C@@]2(C)[C@H]1CC[C@]2(C)O	none (no result: Pin1 inhibitor, PI5P4Ka inh, PGK inhibitor, Tb PFK inh-1)
CS(=O)(=O)NNC(=O)C1Cc2c(ccc3ccccc23)O1 (stereo not drawn)	Tb PFK inh-1 inconclusive | Tb PFK KinaseGlo inactive | Tb PFK inh-2 inconclusive
CCCCCCCCCC(CC)c1ccc(S(=O)(=O)O)cc1 (stereo not drawn)	none (no result: Pin1 inhibitor, PI5P4Ka inh, PGK inhibitor, Tb PFK inh-1)
COc1ccc(C(O)(c2ccccc2)c2ccncc2)cc1 (stereo not drawn)	none (no result: Tb PFK inh-1)
O=C(CSc1ccncc1)Nc1ccc(S(=O)(=O)Nc2nccs2)cc1	Tb PFK inh-1 19µM | Tb PFK KinaseGlo 13.5µM | Tb PFK inh-2 26.9µM
O=C(Nc1ccc2c(c1)OCCO2)c1cccn(Cc2cccc([N+](=O)[O-])c2)c1=O	none (no result: PI5P4Ka inh, Tb PFK inh-1)
O=C(COc1ccc(F)cc1Cl)Nc1ccc(S(=O)(=O)Nc2nccs2)cc1	Tb PFK inh-1 1.2µM | Tb PFK KinaseGlo 0.953µM | Tb PFK inh-2 1.07µM
CCCCn1c(=O)c(C(=O)NCc2ccc(Cl)cc2)c(O)c2ccccc21	none
Cc1cccc(NC(=O)Cn2nc([N+](=O)[O-])c(Br)c2C)n1	Tb PFK inh-1 16.9µM | Tb PFK KinaseGlo 12µM | Tb PFK inh-2 21.3µM
Cc1cc(NC(=O)Cn2nc([N+](=O)[O-])c(Br)c2C)no1	Tb PFK inh-1 26.9µM | Tb PFK KinaseGlo 21.3µM | Tb PFK inh-2 inconclusive
CC(C)(C)n1nnnc1C1CN=C(c2ccccc2)c2ccccc2N1 (stereo not drawn)	none (no result: Pin1 inhibitor, PI5P4Ka inh, PGK inhibitor, Tb PFK inh-1)
CCn1c(O)c(/C=N/NC(=O)c2ccncc2)c(=O)[nH]c1=S	Pin1 inhibitor inconclusive
CC(CNc1ccccc1O)C(=O)O (stereo not drawn)	Pin1 inhibitor inconclusive, PGK inhibitor inconclusive, Tb PFK inh-1 24µM | Tb PFK KinaseGlo inconclusive | Tb PFK inh-2 inconclusive
Nc1nc2ccccc2n1Cc1ccc(Cl)c(Cl)c1	Tb PFK inh-1 inconclusive | Tb PFK KinaseGlo 13.5µM | Tb PFK inh-2 inconclusive
Nc1nc(=S)c2[nH]cnc2[nH]1	PI5P4Ka inh inconclusive, Tb PFK inh-1 inconclusive | Tb PFK KinaseGlo inconclusive | Tb PFK inh-2 inconclusive
O=C1NC(=O)C(=Cc2ccccc2Oc2ccc(F)cc2)C(=O)N1	PI5P4Ka inh inconclusive, PI4K2A block inconclusive
CSc1nn(-c2ccc(C(=O)OCC(=O)NC(=O)NC(C)C)cc2)c(=S)s1	none
CCCCC(=O)N/N=C/c1c(O)n(Cc2ccco2)c(=O)[nH]c1=O	PI5P4Ka inh inconclusive
O=C(N=Nc1c(O)[nH]c(=O)[nH]c1=O)C1COc2ccccc2O1 (stereo not drawn)	none
OCCCCO	none
O=c1[nH]c(=O)n(CCC2=CCCCC2)c(O)c1/C=N/Nc1ccccc1	none
CC(=O)NS(=O)(=O)c1ccc(NC(=O)CSc2ccc(Cl)cc2)cc1	Tb PFK inh-1 30.1µM | Tb PFK KinaseGlo 13.5µM | Tb PFK inh-2 30.1µM
CC12NC(Cc3ccccc31)c1ccccc12 (stereo not drawn)	none (no result: Pin1 inhibitor, PI5P4Ka inh, PGK inhibitor, Tb PFK inh-1)
OCC[n+]1c2ccccc2nc2ccc(N3CCOCC3)cc21	Tb PFK inh-1 inconclusive | Tb PFK KinaseGlo inactive | Tb PFK inh-2 inactive
